This is a sample that favours compounds with a hit; in the whole collection about 2.4% have one here.
WRN inhibitor: qHTS for Inhibitors of WRN Helicase; AID 651768, 2012; 360,000 compounds, 0.46% hits; Bifunctional 3'-5' exonuclease/ATP-dependent helicase WRN (Homo sapiens), Q14191; WRN helicase unwinding, fluorescent forked duplex, kinetic; Potency, µM (series often up to 114 µM), for the others: at the top dose activity change, negative = inhibition, actives largely listed as inhibitors; note: % is set by controls: 0 for no effect and ±100 for the full control effect; nearly all actives have a fitted effect of over 55% in size
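Primary qHTS, 1536-well format. 20 nM WRN + compound, 15 min RT; start with 100 nM forked fluorophore/quencher duplex, 2 mM ATP (final); kinetic read ex 525/em 598 nm.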
Pol iota inh: qHTS for Inhibitors of Polymerase Iota. 390,000 compounds, 1% hits. Potency, µM (highest dose often 115 µM), for the others: at the top dose activity, negative = inhibition, usual class: inhibitors. Pol iota fluorescent replication assay, 10 min. AID 588590, 2011
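Fluorescent replication assay read twice, at 0 min and 10 min after adding 50 nM (final) substrate. Enzyme (10 nM) and compounds were first incubated 15 min at room temperature; enzyme-free buffer wells were negative controls.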
Pol beta inh: qHTS Assay for Inhibitors of DNA Polymerase Beta. P06746. Potency, µM (doses to about 114 µM), for inactives: at the highest dose activity change, negative = inhibition, hits mostly inhibitors. Pol beta primer extension/strand displacement, fluorescence kinetic. 340,000 compounds, 1.3% hits; note: % is set by controls: 0 for no effect and ±100 for the full control effect
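Pol beta (10 nM) was preincubated with compound for 15 min at room temperature. The reaction was then started with 50 nM substrate and read immediately and after a further 10 min at room temperature.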
POLK inh: qHTS for Inhibitors of Polymerase Kappa | 400,000 compounds, 0.53% hits | AID 588579, 2011 | Potency, µM (doses to about 107 µM), for the others: at the highest dose activity, negative = inhibition, usual class: inhibitors | purified Pol kappa, fluorescent DNA synthesis assay, 10 min; note: % is set by controls: 0 for no effect and ±100 for the full control effect
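Activity was followed as the change in fluorescence between reads at 0 and 10 min after starting the reaction with 50 nM substrate. Beforehand, 10 nM polymerase had been preincubated with compound for 15 min at room temperature.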
Pol eta inh: qHTS for Inhibitors of Polymerase Eta | recombinant Pol eta, fluorescent DNA replication assay | Potency, µM (series often up to 114 µM), for the others: at the top dose activity change, negative = inhibition, actives largely listed as inhibitors | 390,000 compounds, 1.2% hits; note: % is set by controls: 0 for no effect and ±100 for the full control effect
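Pol eta at 10 nM preincubated with compounds 15 min at room temperature; reaction started with fluorescent substrate (50 nM final) and read kinetically at 0 and 10 min.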
FEN1 inh: qHTS Assay for the Inhibitors of Human Flap endonuclease 1 (FEN1) | 390,000 compounds, 0.35% hits | AID 588795, 2011 | Recombinant FEN1 flap cleavage, fluorescence, 15 min | Potency, µM (top dose mostly 114 µM), for inactives: at the highest dose activity change, negative = inhibition, most hits filed as inhibitors | P39748; note: % is set by controls: 0 for no effect and ±100 for the full control effect; nearly all actives have a fitted effect of over 65% in size
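Concentration–response screening of FEN1 (10 nM): 15 min compound preincubation at room temperature, reaction started with 50 nM substrate and read at 0 and 15 min. Corrected, normalized data were fitted by a four-parameter Hill equation.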
* = called active by the depositor; ? = inconclusive; / = no result given; ! = not confirmed by another sample; [ ] = remark or other dose. Calls come from the whole dose curve; as a rule, active = well fitted curve in the direction sought with a large enough effect; inconclusive = small, poorly fitted or top-dose-only effect, or another doubt; inactive = no such curve, though single readings can be large; an effect the other way counts as inactive or inconclusive. Potency is the fitted concentration of half-maximal effect.

SMILES | WRN inhibitor | Pol iota inh | Pol beta inh | POLK inh | Pol eta inh | FEN1 inh
CCc1oc2ccccc2c1C(=O)c1cc(Br)c(O)c(Br)c1 | -10% | 16% | 50µM* | -18% | -18% | 2%
COc1ccc2ccccc2c1/C=N/Nc1ccc(Cl)c(C(=O)O)c1 | -30% | ? | 4% | ? | 45µM* | -20%
CC(=O)N1CCc2cc(S(=O)(=O)CCC(=O)NCc3ccc4c(c3)OCO4)ccc21 | -2% | -12% | 45µM* | -11% | ? | -1%
O=C(CSc1nnc(Cc2csc(Nc3cccc(Cl)c3)n2)o1)N1CCc2ccccc21 | -36% | 79µM* | 1% | -28% | ? | -2%
NC(C(=O)N[C@@H]1C(=O)N2C(C(=O)O)=C(Cl)CS[C@H]12)c1ccccc1 (some centres not stated) | / | 4%[58.9 µM] | 13%[57.1 µM] | -7%[60.1 µM] | -1%[57.1 µM] | /
CCc1ccc(OCC(=O)c2c(O)c3ccccc3oc2=O)cc1 | 1% | ? | -4% | -15% | -2% | 13%
CCCCn1c2ccccc2c2nnc(SCC(=O)Nc3ccc(NC(C)=O)cc3)nc21 | / | -11% | 14µM* | -1% | -5% | ?
O=C(COc1ccc(Cl)cc1)Nc1cccc(S(=O)(=O)NC2=NCCCCC2)c1 | 2% | 16% | / | -5% | -19% | -1%
CCOC(=O)C1CCN(c2c(NCCCN(CC)c3ccccc3)c(=O)c2=O)CC1 | -3% | -18% | 0% | -24% | 2% | -12%
O=C(C[n+]1csc2ccccc21)c1cccc([N+](=O)[O-])c1 | / | -6% | / | 7% | / | -6%
CC(C)CCNC(=O)C1CCN(S(=O)(=O)c2ccc3c(c2)CC(C)N3C(=O)C2CCC2)CC1 (configuration not stated) | -6% | -2% | 56µM* | 3% | -10% | -14%
Cn1cc(C2=C(c3cn(CCCSC(=N)N)c4ccccc34)C(=O)NC2=O)c2ccccc21 | / | 89µM* | / | 4%[60.1 µM] | / | -22%
CCCN1CNc2c(c(=O)[nH]c(=S)n2CCc2cccc(C)c2)C1 | / | 36% | / | -6% | / | 2%
N/C(=N\OS(=O)(=O)c1ccc2ccccc2c1)c1ccncc1 | -16% | 6% | -8% | -3% | -19% | -4%
Cc1ccc(NC(=O)CN2C(=O)S/C(=C\c3cc(C)n(C)c3C)C2=O)cc1 | -4% | 8% | 4% | 0% | 6% | 2%
CN(C)c1ccc(/C=C2\C=Cc3ccccc32)cc1N | / | 13% | / | -10% | / | -24%
Cc1cccc(NC(=O)COc2ccccc2C(=O)Nc2ccccc2)c1 | / | -11% | / | 6% | / | -5%
COc1ccc(NC(=O)C2CC(c3c(F)cccc3Cl)=NO2)cc1OC (configuration not stated) | -7%[11.6 µM] | 26% | 5% | 6% | 89µM* | -8%
Cc1ccc(C(=O)NCc2ccco2)o1 | -19% | ? | ? | ? | ? | -3%
COc1ccc(C(=O)COC(=O)c2cccnc2Cl)c(OC)c1 | -10%[57.1 µM] | 40µM* | 13µM* | ? | 50µM* | -6%
Cc1cccc(N2CC(C(=O)Nc3nnc(SCC(=O)NCC4CCCO4)s3)CC2=O)c1 (configuration not stated) | ? | ? | -15% | ? | 20µM* | -6%
CC1C/C(=C/c2ccco2)C(=O)/C(=C/c2ccco2)C1 (configuration not stated) | / | / | 3.5µM* | / | / | /
O=C1C(=C2CCCCC2)SC(=S)N1Cc1ccco1 | ? | ? | 25µM* | ? | ? | -5%
O=c1cc(-c2ccc(F)cc2)[nH][nH]1 | 4%[11.6 µM] | 1.8µM* | 2% | -1% | -19% | 4%
O=C(Nc1ccccc1N1CCOCC1)c1cc(-c2ccco2)nc2ccccc12 | -15% | ? | 14µM* | -41% | ? | -11%
SMILES | WRN inhibitor | Pol iota inh | Pol beta inh | POLK inh | Pol eta inh | FEN1 inh
Oc1cc(O)cc(/C=C/c2ccc(O)c(O)c2)c1 | -9%[11.6 µM] | 16µM* | 7.9µM* | 79µM* | 18µM*! | -20%
Cc1ccc(NC(=S)Nc2cccc3cnccc23)cc1 | 3% | 84% | -3% | -5% | -15% | -1%
O=C(c1ccc(-c2cccc([N+](=O)[O-])c2)o1)N1CCN(c2ccc([N+](=O)[O-])cc2)CC1 | -7% | 21% | / | -7% | -4% | -11%
O=c1c2ccccc2nc(COc2ccccc2)n1/N=C/c1ccc(O)c(O)c1 | ? | ? | ? | ? | 32µM* | -4%
Cc1ccc(S(=O)(=O)Nc2ccc(O)c(Sc3ncn[nH]3)c2)cc1 | -1% | 18% | -2% | -1% | -18% | -9%
COc1ccc(-c2nnc3ccc(SC(C)C)nn23)cc1OC | / | 27% | / | -13% | / | ?
COc1ccc(NC(=O)/C(Cl)=C(/Cl)S(=O)(=O)Cc2ccc(C)cc2)cn1 | 50µM* | ? | -1% | -6% | 14µM* | -20%
CC1CC=CC2C1C(=O)N(Cc1ccccc1)C2c1cccc([N+](=O)[O-])c1 (configuration not stated) | / | -17% | / | -14% | / | -24%
N#Cc1ccccc1Cn1c(=O)n(CCCC(=O)NCc2ccccc2Cl)c(=O)c2ccccc21 | / | 89µM* | 1% | -60% | -10% | 1%
CCOC(=O)NC1(NC2CCCCC2)Oc2ccccc2O1 | -27% | 71µM* | 25µM* | 79µM* | -1% | -14%
CCOC(=O)C1=C(C)N(c2ccc(C)c(C)c2)C(=O)/C1=C\c1ccco1 | -9% | 12% | 28% | -5% | -14% | -16%
O=C(O)C1=CC(=C(c2ccc(O)c(C(=O)O)c2)c2ccc(O)c(C(=O)O)c2)C=CC1=O | / | 0.05µM*! | 0.022µM* | 0.63µM*! | 0.13µM* | 0.79µM*
Cc1cccc(-n2c(O)c(C=Nc3ccccc3-c3n[nH]c(=S)[nH]c3=O)c3ccccc3c2=O)n1 | -2% | 7% | -1% | -8% | -11% | -7%
CC(/C=C1\SC(=S)N(NC(=O)c2ccncc2)C1=O)=C\c1ccccc1 | ? | ? | 1% | -10% | -6% | -15%
CCN(CC)c1ccc(/C=N/NC(=O)c2ccc(O)cc2)cc1 | / | / | / | 1%[60.1 µM] | / | /
CCC/C=C1/CCCOC(C(=O)NCC2CC2)(C(F)(F)F)C1 (configuration not stated) | / | 6% | / | 0% | / | -6%
O=C(CSc1nnc2ccccn12)NC(=O)c1ccccc1Cl | -20% | 28µM* | / | ? | 40µM* | 18%
NNC(=S)Nc1cccc(-c2n[nH]c(=S)o2)c1 | -17%[11.6 µM] | -12% | ? | -30% | 79µM* | 50µM*
O=C(C[N+]12CN3CN(CN(C3)C1)C2)c1ccc(I)cc1 | / | -1% | / | -10% | / | -9%
